Results as given in PubChem BioAssay (EPA / NIEHS).
“And” between values parts separate entries of the source, which are not always exact repeats. Equal entries are not always repeated. Inconclusive results are not listed. A structure can be active in one record and inactive in another. The source made the active and inactive calls. The calls were made as follows, unless noted: active = hit-call score of the fitted dose curve at least 0.9, where 1 is the maximum; inactive = score below 0.9.

Key:
[1] = target: Bile acid receptor (Homo sapiens) (UniProt Q96RI1); assay: ATG_FXR_TRANS: Attagene TRANS-FACTORIAL HepG2 Assay for Farnesoid X Receptor (FXR) (AID 2282979; active = hit-call score of the fitted dose curve at least 0.9, where 1 is the maximum;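 also: hits raise reporter mRNA above DMSO so AC50 marks FXR activation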); details: HepG2 Attagene TRANS FXR-GAL4 reporter transcription
In short: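 After 24 h chemical treatment of transfected HepG2 cells, GAL4-UAS reporter transcripts driven by an exogenous FXR-GAL4 fusion were measured by RT-PCR and capillary electrophoresis. Increases over DMSO were fitted.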

[2] = BSK_3C_Proliferation: Cell Proliferation Assessment in the BioMAP Diversity Plus: 3C Assay (AID 2283006); details: primary human endothelial cells (HUVEC);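 as to AC50: potency may reflect either rise or fall in cell number versus DMSO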
In short: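 Proliferation as total protein: sulforhodamine B (0.1%) stain of TCA-fixed subconfluent human umbilical vein endothelial cells, absorbance 560 nm, 48 h after dosing. Activity fitted in both directions against DMSO baseline.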

[3] = read-out: E-selectin (Homo sapiens) (UniProt P16581); assay: BSK_3C_Eselectin: BioMAP Diversity Plus: 3C Assay for Eselectin Biomarker Activity (AID 2283015); details: primary human endothelial cells (HUVEC); actives raise or lower the signal
In short: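 Endpoint derived by bidirectional fitting against DMSO vehicle; signal is ELISA-detected E-selectin from primary HUVEC at 24 h post-dosing, with parallel SRB staining (0.1% SRB, 560 nm) flagging cytotoxicity.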

[4] = read-out: Human Leukocyte Antigen - DR isotype (HLADR), HLA-DRA (gene 3122); assay: BSK_3C_HLADR: BioMAP Diversity Plus: 3C Assay for Human Leukocyte Antigen - DR isotype (HLADR) Biomarker Activity (AID 2283019); details: primary human endothelial cells (HUVEC); actives raise or lower the signal
In short: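 Compound added to primary HUVEC cultures, 24 h incubation, then HLA-DR determined by ELISA; endpoint derived by bidirectional fitting relative to DMSO negative control.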

[5] = read-out: Matrix Metallopeptidase 1 (MMP1), MMP1 (gene 4312); assay: BSK_BE3C_MMP1: BioMAP Diversity Plus: BE3C Assay for Matrix Metallopeptidase 1 (MMP1) Biomarker Activity (AID 2283024); details: primary human bronchial epithelial cells; actives raise or lower the signal
In short: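 ELISA measurement of MMP-1 after 24 h compound exposure of primary human bronchial epithelial cells. Changes in either direction fitted relative to DMSO; parallel SRB staining checked overt cytotoxicity.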

[6] = BSK_BE3C_SRB: Viability Assessment in the BioMAP Diversity Plus: BE3C Assay (AID 2283028); details: primary human bronchial epithelial cells
In short: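 SRB total-protein staining (0.1%, after TCA fixation) of chemically dosed human bronchial epithelial primary cells at 24 h; DMSO serves as the negative control for bidirectional curve fitting.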

[7] = read-out: Vascular cell adhesion molecule 1 (VCAM1), VCAM1 (gene 7412); assay: BSK_4H_VCAM1: BioMAP Diversity Plus: 4H Assay for Vascular cell adhesion molecule 1 (VCAM1) Biomarker Activity (AID 2283033); details: primary human endothelial cells (HUVEC); actives raise or lower the signal
In short: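 VCAM-1 ELISA read 24 h after chemical dosing of HUVEC in the BioMAP 4H system, with gain or loss of signal fitted relative to DMSO. Parallel SRB staining (560 nm) checked overt cytotoxicity.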

[8] = read-out: Interferon-gamma inducible Protein 10 (IP10), CXCL10 (gene 3627); assay: BSK_BE3C_IP10: BioMAP Diversity Plus: BE3C Assay for Interferon-gamma inducible Protein 10 (IP10) Biomarker Activity (AID 2283034); details: primary human bronchial epithelial cells; actives raise or lower the signal
In short: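 IP-10 quantified by ELISA in human primary bronchial epithelial cell cultures at 24 hours post-dosing. Gain or loss of signal fitted relative to DMSO; parallel SRB staining assessed overt cytotoxicity.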

[9] = read-out: Urokinase-type plasminogen activator receptor (uPAR), PLAUR (gene 5329); assay: BSK_BE3C_uPAR: BioMAP Diversity Plus: BE3C Assay for Urokinase-type plasminogen activator receptor (uPAR) Biomarker Activity (AID 2283039); details: primary human bronchial epithelial cells; actives raise or lower the signal;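 also: cells exposed to compound for one day before measurement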
In short: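 uPAR levels were measured by ELISA after 24 h compound treatment of primary human bronchial epithelial cells, fitted in both directions relative to DMSO. Parallel SRB staining served as the cytotoxicity read-out.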

[10] = read-out: Interleukin-6 (IL6), IL6 (gene 3569); assay: BSK_CASM3C_IL6: BioMAP Diversity Plus: CASM3C Assay for Interleukin-6 (IL6) Biomarker Activity for (AID 2283040); details: primary human coronary artery smooth muscle cells; actives raise or lower the signal
[11] = read-out: Monocyte Chemoattractant Protein-1 (MCP1), CCL2 (gene 6347); assay: BSK_CASM3C_MCP1: BioMAP Diversity Plus: CASM3C Assay for Monocyte Chemoattractant Protein-1 (MCP1) Biomarker Activity (AID 2283046); details: primary human coronary artery smooth muscle cells; actives raise or lower the signal;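 also: MCP-1 level quantified by ELISA 24 h after dosing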
[12] = BSK_CASM3C_Proliferation: Cell Proliferation Assessment in the BioMAP Diversity Plus: CASM3C Assay (AID 2283047); details: primary human coronary artery smooth muscle cells;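 also: sub-confluent cells exposed 48 h before staining; fitted both ways against DMSO so gain or loss of cell number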
[13] = read-out: Monokine induced gamma interferon (MIG), CXCL9 (gene 4283); assay: BSK_CASM3C_MIG: BioMAP Diversity Plus: CASM3C Assay for Monokine induced gamma interferon (MIG) Biomarker Activity (AID 2283048); details: primary human coronary artery smooth muscle cells; actives raise or lower the signal;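 also: MIG protein level measured by ELISA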
[14] = read-out: Tissue Factor, F3 (gene 2152); assay: BSK_CASM3C_TissueFactor: BioMAP Diversity Plus: CASM3C Assay for Tissue Factor Biomarker Activity (AID 2283052); details: primary human coronary artery smooth muscle cells; actives raise or lower the signal;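 also: cell surface tissue factor protein level read by ELISA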
[15] = read-out: Interferon-gamma inducible Protein 10 (IP10), CXCL10 (gene 3627); assay: BSK_hDFCGF_IP10: BioMAP Diversity Plus: hDFCGF Assay for Interferon-gamma inducible Protein 10 (IP10) Biomarker Activity (AID 2283053); details: primary human foreskin fibroblasts; actives raise or lower the signal
In short: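 ELISA quantification of IP-10 after a 24 h chemical exposure of human dermal foreskin fibroblast primary cultures. Both increases and decreases versus DMSO fitted.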

[16] = read-out: Epidermal growth factor receptor (EGFR), EGFR (gene 1956); assay: BSK_hDFCGF_EGFR: BioMAP Diversity Plus: hDFCGF Assay for Epidermal growth factor receptor (EGFR) Biomarker Activity (AID 2283057); details: primary human foreskin fibroblasts; actives raise or lower the signal
In short: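 EGFR levels by ELISA in human dermal fibroblast cultures, 24 h post-treatment, fitted bidirectionally versus DMSO. Parallel wells stained with sulforhodamine B to detect overt cytotoxicity.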

[17] = read-out: Monokine induced gamma interferon (MIG), CXCL9 (gene 4283); assay: BSK_SAg_MIG: BioMAP Diversity Plus: SAg Assay for Monokine induced gamma interferon (MIG) Biomarker Activity (AID 2283092); details: primary human HUVEC with PBMC; actives raise or lower the signal
In short: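 Measures CXCL9 protein by ELISA in a human vascular primary-cell co-culture (umbilical vein endothelium with PBMC) 24 h after chemical addition. Activity is scored up or down from the DMSO control.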

[18] = BSK_SAg_PBMCCytotoxicity: PBMC Cytotoxicity Assessment in the BioMAP Diversity Plus: SAg Assay (AID 2283093); details: primary human HUVEC with PBMC;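 also: PBMC viability measured as Alamar Blue reduction fluorescence at 546/580 nm; fitted both ways against DMSO so a hit may be loss or gain of signal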;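 as to AC50: PBMC superantigen activated with SEB plus TSST-1 one hour after compound addition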
In short: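 Alamar Blue reduction (6 h, 546/580 nm) reports PBMC cytotoxicity after 90 h superantigen activation (SEB, TSST-1; 20 ng/mL final each) with 1 h compound pre-treatment. Gain or loss of signal fitted versus DMSO.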

[19] = BSK_SAg_Proliferation: Cell Proliferation Assessment in the BioMAP Diversity Plus: SAg Assay (AID 2283095); details: primary human HUVEC with PBMC;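 also: relative cell number as total protein by SRB absorbance in sub-confluent culture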
In short: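 Relative cell number in the endothelial cell/PBMC co-culture was quantified at 96 h by SRB staining (0.1% SRB, 10% TCA fixation, read at 560 nm). Curves were fitted in both directions relative to DMSO baseline.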

[20] = target: Estrogen receptor (Homo sapiens) (UniProt P03372); assay: ATG_ERa_TRANS: Attagene TRANS-FACTORIAL HepG2 Assay for human Estrogen Receptor alpha (ERa) (AID 2282970; active = hit-call score of the fitted dose curve at least 0.9, where 1 is the maximum); details: HepG2 Attagene TRANS ERa GAL4 reporter, mRNA
In short: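 Signal derives from fluorescence of labelled reporter PCR fragments separated by capillary electrophoresis. HepG2 cells transiently carrying multiple GAL4-UAS reporter units were treated 24 hours, and induction above DMSO baseline was fitted as activity.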

Measured: AC50

Chain of Estrogen receptor (Homo sapiens) (P03372 whole entry, looked up, the tested form may be a part): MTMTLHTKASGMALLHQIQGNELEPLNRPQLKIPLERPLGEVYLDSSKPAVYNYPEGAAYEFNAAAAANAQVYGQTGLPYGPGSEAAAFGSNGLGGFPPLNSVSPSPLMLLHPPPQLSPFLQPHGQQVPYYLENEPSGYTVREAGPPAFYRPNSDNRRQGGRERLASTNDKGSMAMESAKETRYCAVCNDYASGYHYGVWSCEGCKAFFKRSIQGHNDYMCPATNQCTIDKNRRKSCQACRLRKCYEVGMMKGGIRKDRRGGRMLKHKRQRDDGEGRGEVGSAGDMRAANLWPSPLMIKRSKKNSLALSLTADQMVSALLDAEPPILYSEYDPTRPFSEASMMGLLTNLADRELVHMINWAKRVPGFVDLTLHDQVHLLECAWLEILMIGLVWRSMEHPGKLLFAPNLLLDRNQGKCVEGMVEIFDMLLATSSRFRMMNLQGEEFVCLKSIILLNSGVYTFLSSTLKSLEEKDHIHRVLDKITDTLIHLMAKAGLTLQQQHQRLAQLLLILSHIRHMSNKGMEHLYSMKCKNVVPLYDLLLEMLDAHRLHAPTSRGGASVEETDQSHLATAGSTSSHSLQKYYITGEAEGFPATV
Chain of Bile acid receptor (Homo sapiens) (Q96RI1 whole entry, looked up, the tested form may be a part): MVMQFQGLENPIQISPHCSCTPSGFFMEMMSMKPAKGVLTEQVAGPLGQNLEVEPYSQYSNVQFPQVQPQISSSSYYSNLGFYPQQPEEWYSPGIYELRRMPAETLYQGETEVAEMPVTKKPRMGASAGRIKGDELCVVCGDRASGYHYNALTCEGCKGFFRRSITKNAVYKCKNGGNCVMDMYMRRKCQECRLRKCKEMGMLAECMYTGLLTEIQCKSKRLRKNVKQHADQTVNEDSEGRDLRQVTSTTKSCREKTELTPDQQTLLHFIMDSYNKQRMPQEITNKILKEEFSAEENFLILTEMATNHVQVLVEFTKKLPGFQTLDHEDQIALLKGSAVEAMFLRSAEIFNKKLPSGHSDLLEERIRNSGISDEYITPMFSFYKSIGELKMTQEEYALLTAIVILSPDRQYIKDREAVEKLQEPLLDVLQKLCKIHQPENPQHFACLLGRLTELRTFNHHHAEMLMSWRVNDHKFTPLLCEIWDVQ
Chain of E-selectin (Homo sapiens) (P16581 whole entry, looked up): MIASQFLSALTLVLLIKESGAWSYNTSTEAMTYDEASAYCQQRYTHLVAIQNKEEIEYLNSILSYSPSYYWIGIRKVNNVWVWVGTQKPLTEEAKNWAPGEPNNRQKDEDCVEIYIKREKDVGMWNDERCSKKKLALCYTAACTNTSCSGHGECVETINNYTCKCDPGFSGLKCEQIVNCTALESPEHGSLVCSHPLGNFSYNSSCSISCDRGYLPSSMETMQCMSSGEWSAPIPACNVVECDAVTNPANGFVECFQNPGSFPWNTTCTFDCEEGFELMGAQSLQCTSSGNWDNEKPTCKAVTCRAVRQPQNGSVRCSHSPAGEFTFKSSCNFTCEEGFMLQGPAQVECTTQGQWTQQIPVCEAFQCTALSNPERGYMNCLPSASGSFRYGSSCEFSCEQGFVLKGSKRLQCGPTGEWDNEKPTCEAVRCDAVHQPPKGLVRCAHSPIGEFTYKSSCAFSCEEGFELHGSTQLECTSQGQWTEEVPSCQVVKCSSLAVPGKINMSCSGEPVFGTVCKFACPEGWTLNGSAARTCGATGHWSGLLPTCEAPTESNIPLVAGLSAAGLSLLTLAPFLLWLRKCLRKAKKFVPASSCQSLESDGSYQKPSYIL

O=C(CCN1CC1)OCC(CO)(COC(=O)CCN1CC1)COC(=O)CCN1CC1
inactive: [1]

C[C@]12CC[C@H](O)C[C@H]1CC[C@@H]1[C@@H]2C[C@@H](O)[C@]2(C)[C@@H](C3=CC(=O)OC3)CC[C@]12O
inactive: [1]

CNC(=N[N+](=O)[O-])NCC1CCOC1 (stereo unspecified)
inactive: [1]

CC1(C)CC(=O)CC(C)(C)N1[O]
inactive: [1]

O=[N+]([O-])O
not listed: [1] | [20]
inactive: all other assays above

O=C(O)CCCc1ccc(N(CCCl)CCCl)cc1
inactive: [20] | [5] | [6] | [9] | [15] | [16] | [17] | [18]
active: [2] 12.1 µM and 6.56 µM | [3] 20 µM | [4] 15.8 µM and 13.4 µM | [7] 27.1 µM and 25.4 µM | [8] 16.2 µM and 20 µM | [10] 15.8 µM and 20 µM | [11] 24 µM and 20 µM | [12] 20 µM and 1.6 µM | [13] 30.8 µM and 20 µM | [14] 15.2 µM and 5.57 µM | [18] 20 µM | [19] 16.4 µM and 12.2 µM

O=C(CCl)c1ccccc1
active: [2] 6.81 µM | [3] 6.97 µM | [4] 3.04 µM | [7] 3.54 µM | [8] 29.9 µM | [10] 12.7 µM | [11] 12.5 µM | [12] 2.44 µM | [13] 10.5 µM | [15] 4.64 µM | [17] 8.77 µM | [18] 4.68 µM | [19] 1.06 µM
inactive: [5] | [6] | [9] | [14] | [16]

CC(C)COP(=O)(OCC(C)C)OCC(C)C
not listed: [20]
inactive: all other assays above

CC(C)(C)C(O)C(Oc1ccc(-c2ccccc2)cc1)n1cncn1 (stereo unspecified)
active: [2] 31 µM | [3] 29.9 µM | [4] 30.6 µM | [7] 31.5 µM | [8] 6.71 µM | [10] 30.9 µM | [11] 29.2 µM | [12] 26.3 µM | [14] 14.4 µM
inactive: all other assays above

CCCOC(=O)c1ccccc1C(=O)OCCC
active: [20] 33.7 µM | [3] 36.4 µM | [4] 7.06 µM
inactive: all other assays above

O=[N+]([O-])c1cc(C(F)(F)F)c(Cl)c([N+](=O)[O-])c1Cl
active: [20] 14.6 µM | [1] 53.3 µM

CC(C)(C)C(=O)CCl
active: [2] 16.9 µM | [3] 20 µM | [4] 20 µM | [7] 25.7 µM | [12] 20 µM | [13] 20 µM | [18] 9.22 µM | [19] 23.1 µM
not listed: [1]
inactive: all other assays above

C=CC(=O)OCC(CC)CCCC (stereo unspecified)
active: [2] 27.6 µM | [4] 31.9 µM | [7] 0.159 µM | [15] 27.6 µM
not listed: [1] | [20]
inactive: all other assays above

O=C(O)COc1ccccc1
inactive: [20]

BrCBr
inactive: [20]

COc1cc(OC)nc(Oc2cccc(Oc3nc(OC)cc(OC)n3)c2C(=O)O)n1
inactive: [1]

O=C1C=CC(=O)C=C1
inactive: [6] | [9] | [10] | [11] | [13] | [14] | [16] | [17]
active: [2] 26.2 µM and 6.35 µM | [3] 13.4 µM and 8.64 µM | [4] 28.8 µM and 13.8 µM | [5] 5.14 µM and 4.77 µM | [7] 16.1 µM and 20 µM | [8] 16.3 µM and 30.9 µM | [12] 30.4 µM and 15.2 µM | [15] 16.8 µM and 23.7 µM | [17] 35.6 µM | [18] 9.09 µM and 7.38 µM | [19] 6.38 µM and 3.38 µM

C=C(Cl)Cl
inactive: [20]

SCc1ccco1
active: [20] 54.1 µM

O=P1(NCCCl)OCCCN1CCCl (stereo unspecified)
not listed: [1] | [20]
inactive: all other assays above

CCC(Br)(CC)C(=O)NC(N)=O
inactive: [1]

CC1OC(C)OC(C)O1 (stereo unspecified)
inactive: [1]

CC(C)C(=O)Cl
inactive: [1]

O=P(O)(Oc1ccccc1)Oc1ccccc1
inactive: [20] | [1]

Cc1cc(C)c(C2=C(OC(=O)CC(C)(C)C)C3(CCCC3)OC2=O)c(C)c1
inactive: [20] | [1]

CCCC=NO
inactive: [20] | [1]

C=C(Cl)CCl
inactive: [20]

C[C@]12CCC(=O)C(O)=C1CC[C@@H]1[C@@H]2CC[C@]2(C)C(=O)CC[C@@H]12
active: [20] 9.42 µM
